The target in experiment [1] is rat Adrenergic Receptor, Alpha 2 (Adra2), Non-selective Binding, Adra2a (gene 25083) (UniProt P22909). Briefly: NVS_GPCR_rAdra2_NonSelective: NovaScreen (NVS) G Protein-Coupled Receptor Assay for rat Adrenergic Receptor, Alpha 2 (Adra2), Non-selective Binding (AID 2283299). Put shortly: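 Filter-based scintillation counting of radioligand binding to rat cortical membrane receptors, measured 1.25 hours post-dosing; loss of signal versus DMSO indicates displacement. Initial single-concentration duplicate at 25 uM, then concentration series.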

Experiment [2] deals with rat Neonicotinoid receptor (NNR), Chrna7 (gene 25302) (UniProt Q05941). In words: NVS_LGIC_rNNR_BungSens: NovaScreen (NVS) Ligand-Gated Ion Channel Assay for rat Neonicotinoid receptor (NNR) (AID 2283315). Put shortly: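 Rat cortical membrane preparation incubated 2.5 h with tritiated or iodinated radioligand and test chemical. Bound radioactivity was filtered and counted by scintillation, and displacement was analysed against DMSO.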

The target in experiment [3] is Sodium channel protein type 1 subunit alpha (Rattus norvegicus) (UniProt P04774). In words: NVS_IC_rNaCh_site2: NovaScreen (NVS) Ion Channel Assay for rat Sodium Channel, Site 2 (NaCh) (AID 2283322).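 Note: hit means loss of radioligand binding signal relative to DMSO so AC50 marks displacement.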 Put shortly:
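Initial duplicate single-point testing at 25 uM, followed by concentration-response runs for actives. Binding of radioligand to rat forebrain membranes quantified after 1 h via filter-based radiodetection.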

For experiment [4], the target named is human Peripheral-type Benzodiazepine Receptor (PBR), TSPO (gene 706) (UniProt P30536). Briefly: NVS_MP_hPBR: NovaScreen (NVS) Membrane Protein Assay for human Peripheral-type Benzodiazepine Receptor (PBR) (AID 2283331).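 Note: hits reduce radioligand binding relative to DMSO baseline.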 A digest of the protocol: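 Cell-free binding to human colonic membrane preparations measured by filter-based scintillation counting after 1 h. Compounds first run at 25 uM in duplicate, then concentration series for actives; signal loss against DMSO baseline.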

For a further experiment, the system named is NCBI gene 24521. In words: NVS_IC_rKATPCh: NovaScreen (NVS) Ion Channel Assay for rat Potassium Channel, ATP-Sensitive (KATPCh) (AID 2283319). Put shortly:
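Primary duplicate screen at 25 uM, then singleton concentration series to 50 uM maximum, in a rat cortex membrane radioligand displacement assay. Binding measured by filtration and scintillation 2 h post-dose; DMSO baseline.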

For experiment [5], the target named is rat Gamma-Aminobutyric Acid Type A Receptor, Non-Selective (GABAR-NonSelective), Gabra1 (gene 29705) (UniProt P62813). In words: NVS_LGIC_rGABAR_NonSelective: NovaScreen (NVS) Ligand-Gated Ion Channel Assay for rat Gamma-Aminobutyric Acid Type A Receptor, Non-Selective (GABAR-NonSelective) (AID 2283326). Put shortly:
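Compounds were first screened in duplicate at 25 uM, with actives run as singleton concentration series (max 50 uM). Binding of a radioligand to rat whole-brain GABA-A preparation was measured by filtration and scintillation counting after 1 h, DMSO baseline.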

For experiment [6], the target named is human Serotonin, 5-Hydroxytryptamine Receptor 3 (5HT3), HTR3A (gene 3359) (UniProt P46098). In words: NVS_LGIC_h5HT3: NovaScreen (NVS) Ligand-Gated Ion Channel Assay for human Serotonin, 5-Hydroxytryptamine Receptor 3 (5HT3) (AID 2283325). Put shortly: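 Initially tested at 25 uM in duplicate, then up to 50 uM in concentration-response for actives, compounds competed with a radioligand for HEK293-derived human 5-HT3 receptor. Bound counts were measured by filtration and scintillation at 1 h; loss of signal versus DMSO.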

The subject of experiment [7] is rat Adrenergic, Alpha 1B Receptor (Adra1B), gene 24173. Briefly: NVS_GPCR_rAdra1B: NovaScreen (NVS) G Protein-Coupled Receptor Assay for rat Adrenergic, Alpha 1B Receptor (Adra1B) (AID 2283297). Put shortly:
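Filter-binding radioligand competition on membranes from rat liver, read after 1 h by scintillation counting. Single-concentration duplicate screen at 25 uM, followed by concentration-response on actives, normalised to DMSO.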

In experiment [8] the target is rat Histamine Receptor (H3), Hrh3 (gene 85268) (UniProt Q9QYN8). Briefly: NVS_GPCR_rH3: NovaScreen (NVS) G Protein-Coupled Receptor Assay for rat Histamine Receptor (H3) (AID 2283303). A digest of the protocol:
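Filter-binding radioligand competition on rat forebrain membranes, 1 h incubation; compounds screened at 25 µM in duplicate and followed in concentration series to 50 µM, loss of bound signal vs DMSO.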

The target of a further experiment is Adra2b (gene 24174) (UniProt P19328). Briefly: NVS_GPCR_rmAdra2B: NovaScreen (NVS) G Protein-Coupled Receptor Assay for hybird cells Adrenergic, Alpha 2B Receptor (Adra2B) (AID 2283306). Put shortly:
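Compounds screened first at 25 uM in duplicate, with actives followed up in concentration-response; specific radioligand displacement from hybrid neuroglioma/blastoma cell membrane preparations measured by filter scintillation counting after 1 h, normalized to DMSO.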

Experiment [9] can be described thus: NVS_IC_rCaDHPRCh_L: NovaScreen (NVS) Ion Channel Assay for rat Calcium Channel, Type L, Dihydropyridine Site (CaDHPRCh_L) (AID 2283320). A digest of the protocol:
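Rat cortex membrane preparation; dihydropyridine-site radioligand displacement read 1 h post-dose by filtration and scintillation. Primary single-point screen 25 uM in duplicate, then concentration series to 50 uM maximum; DMSO as negative control.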

Experiment [10] concerns the target rat Somatostatin Receptor (SST), Sstr1 (gene 25033) (UniProt P28646). Briefly: NVS_GPCR_rSST: NovaScreen (NVS) G Protein-Coupled Receptor Assay for rat Somatostatin Receptor (SST) (AID 2283314). Put shortly:
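Single-concentration duplicate screen (25 uM), then concentration-response up to 50 uM for chemicals passing a threshold such as 30% inhibition. Membranes came from rat forebrain. Binding was measured 1 h post-dose by filter radiodetection and scintillation, relative to DMSO.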

The target of experiment [11] is human Androgen Receptor (AR), AR (gene 367) (UniProt P10275). Briefly: NVS_NR_hAR: NovaScreen (NVS) Nuclear Receptor Binding Assay for human Androgen Receptor (AR) (AID 2283332). A digest of the protocol:
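Radioligand competitive binding, scintillation read-out, in cell-free extract from LnCAP, measured 20 h after dosing. Screened first in duplicate at 25 uM, then concentration series for actives; activity fitted against DMSO.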

Values joined by “and” are separate entries in the source; they are usually repeats but may differ in a detail not shown here. Equal values may be shown once. Inconclusive results are not listed. Active and inactive are the calls of the source. Rule for the calls: active = hit-call score of the fitted dose curve at least 0.9, where 1 is the maximum; inconclusive = response in the unintended direction; inactive = score below 0.9.

The AC50 is the concentration giving half of the maximal activity seen.

rat Adrenergic Receptor, Alpha 2 (Adra2), Non-selective Binding, Adra2a (gene 25083), sequence (P22909 whole entry, looked up): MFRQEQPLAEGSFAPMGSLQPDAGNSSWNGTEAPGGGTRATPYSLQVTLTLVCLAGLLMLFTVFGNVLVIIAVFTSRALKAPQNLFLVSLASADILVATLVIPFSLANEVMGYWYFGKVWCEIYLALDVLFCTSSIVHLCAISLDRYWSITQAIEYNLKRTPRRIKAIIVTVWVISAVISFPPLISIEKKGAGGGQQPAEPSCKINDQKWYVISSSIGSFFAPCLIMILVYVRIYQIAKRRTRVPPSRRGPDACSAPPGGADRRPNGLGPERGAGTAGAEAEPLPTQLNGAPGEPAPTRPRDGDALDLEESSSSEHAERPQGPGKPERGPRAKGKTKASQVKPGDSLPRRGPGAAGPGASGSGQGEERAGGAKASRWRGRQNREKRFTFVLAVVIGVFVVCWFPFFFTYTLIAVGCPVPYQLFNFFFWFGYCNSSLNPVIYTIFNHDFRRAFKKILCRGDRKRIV
human Peripheral-type Benzodiazepine Receptor (PBR), TSPO (gene 706), sequence (P30536 whole entry, looked up): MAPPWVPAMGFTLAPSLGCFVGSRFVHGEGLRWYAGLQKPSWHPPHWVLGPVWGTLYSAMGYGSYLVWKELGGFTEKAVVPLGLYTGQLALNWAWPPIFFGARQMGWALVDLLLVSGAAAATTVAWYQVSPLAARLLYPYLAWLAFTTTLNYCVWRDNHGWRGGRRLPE
Adra2b (gene 24174), sequence (P19328 whole entry, looked up): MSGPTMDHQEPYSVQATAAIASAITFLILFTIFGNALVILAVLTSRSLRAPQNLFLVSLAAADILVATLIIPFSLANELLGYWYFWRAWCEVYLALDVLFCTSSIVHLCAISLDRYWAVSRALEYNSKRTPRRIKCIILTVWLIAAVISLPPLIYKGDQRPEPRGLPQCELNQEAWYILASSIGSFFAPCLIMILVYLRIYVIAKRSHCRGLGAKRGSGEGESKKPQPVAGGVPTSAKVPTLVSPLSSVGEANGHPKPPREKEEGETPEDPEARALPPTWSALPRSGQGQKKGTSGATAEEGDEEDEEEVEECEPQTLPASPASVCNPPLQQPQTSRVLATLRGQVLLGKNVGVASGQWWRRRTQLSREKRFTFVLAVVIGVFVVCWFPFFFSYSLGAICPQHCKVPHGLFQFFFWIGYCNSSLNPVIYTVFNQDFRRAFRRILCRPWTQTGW
human Androgen Receptor (AR), AR (gene 367), sequence (P10275 whole entry, looked up): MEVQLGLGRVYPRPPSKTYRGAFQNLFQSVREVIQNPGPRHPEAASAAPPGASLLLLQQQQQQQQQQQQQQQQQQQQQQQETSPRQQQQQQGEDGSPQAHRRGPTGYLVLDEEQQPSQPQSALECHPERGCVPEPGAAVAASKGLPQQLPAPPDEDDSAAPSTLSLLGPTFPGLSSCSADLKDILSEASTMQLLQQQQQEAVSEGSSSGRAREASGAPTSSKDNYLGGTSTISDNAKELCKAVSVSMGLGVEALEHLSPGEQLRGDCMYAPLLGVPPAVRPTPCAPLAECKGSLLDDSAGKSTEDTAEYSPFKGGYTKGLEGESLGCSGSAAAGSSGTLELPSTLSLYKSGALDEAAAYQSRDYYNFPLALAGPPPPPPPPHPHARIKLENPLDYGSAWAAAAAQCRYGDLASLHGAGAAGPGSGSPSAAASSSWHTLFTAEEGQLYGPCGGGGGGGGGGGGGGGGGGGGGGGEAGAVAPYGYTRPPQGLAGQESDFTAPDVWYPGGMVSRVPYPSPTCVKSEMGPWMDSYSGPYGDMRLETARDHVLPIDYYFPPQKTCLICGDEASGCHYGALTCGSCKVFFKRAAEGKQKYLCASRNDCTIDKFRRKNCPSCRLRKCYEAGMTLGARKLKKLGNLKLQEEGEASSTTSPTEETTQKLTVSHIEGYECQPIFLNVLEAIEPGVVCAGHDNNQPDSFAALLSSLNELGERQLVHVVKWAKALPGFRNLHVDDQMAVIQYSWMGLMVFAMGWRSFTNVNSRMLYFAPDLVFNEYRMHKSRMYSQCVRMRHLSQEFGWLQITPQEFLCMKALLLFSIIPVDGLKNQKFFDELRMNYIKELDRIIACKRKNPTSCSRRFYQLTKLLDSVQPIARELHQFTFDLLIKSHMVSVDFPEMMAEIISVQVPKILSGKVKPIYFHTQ
human Serotonin, 5-Hydroxytryptamine Receptor 3 (5HT3), HTR3A (gene 3359), sequence (P46098 whole entry, looked up): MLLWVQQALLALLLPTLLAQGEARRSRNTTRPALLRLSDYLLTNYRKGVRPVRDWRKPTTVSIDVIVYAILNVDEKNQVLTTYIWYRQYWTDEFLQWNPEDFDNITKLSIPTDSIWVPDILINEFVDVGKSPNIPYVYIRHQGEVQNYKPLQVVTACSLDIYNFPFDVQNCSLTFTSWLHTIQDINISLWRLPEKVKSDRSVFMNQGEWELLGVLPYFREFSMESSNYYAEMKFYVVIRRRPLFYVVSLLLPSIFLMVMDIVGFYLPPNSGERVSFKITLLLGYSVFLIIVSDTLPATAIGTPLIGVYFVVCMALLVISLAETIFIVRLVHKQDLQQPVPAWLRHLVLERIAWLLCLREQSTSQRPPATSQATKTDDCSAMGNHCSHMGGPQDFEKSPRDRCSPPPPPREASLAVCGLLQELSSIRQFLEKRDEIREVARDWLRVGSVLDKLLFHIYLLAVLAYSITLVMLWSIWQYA
rat Histamine Receptor (H3), Hrh3 (gene 85268), sequence (Q9QYN8 whole entry, looked up): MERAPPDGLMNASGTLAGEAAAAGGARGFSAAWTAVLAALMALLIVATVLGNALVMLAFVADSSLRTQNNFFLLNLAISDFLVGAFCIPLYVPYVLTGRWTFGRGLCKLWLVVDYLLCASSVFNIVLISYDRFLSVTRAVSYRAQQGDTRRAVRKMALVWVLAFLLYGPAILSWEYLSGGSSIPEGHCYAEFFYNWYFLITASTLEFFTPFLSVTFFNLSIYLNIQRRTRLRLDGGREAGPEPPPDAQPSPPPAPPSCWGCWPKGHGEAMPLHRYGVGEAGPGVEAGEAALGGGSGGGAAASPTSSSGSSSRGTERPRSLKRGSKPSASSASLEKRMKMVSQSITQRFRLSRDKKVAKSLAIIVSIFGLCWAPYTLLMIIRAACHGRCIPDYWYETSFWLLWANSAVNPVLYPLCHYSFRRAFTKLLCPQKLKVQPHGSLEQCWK
rat Neonicotinoid receptor (NNR), Chrna7 (gene 25302), sequence (Q05941 whole entry, looked up): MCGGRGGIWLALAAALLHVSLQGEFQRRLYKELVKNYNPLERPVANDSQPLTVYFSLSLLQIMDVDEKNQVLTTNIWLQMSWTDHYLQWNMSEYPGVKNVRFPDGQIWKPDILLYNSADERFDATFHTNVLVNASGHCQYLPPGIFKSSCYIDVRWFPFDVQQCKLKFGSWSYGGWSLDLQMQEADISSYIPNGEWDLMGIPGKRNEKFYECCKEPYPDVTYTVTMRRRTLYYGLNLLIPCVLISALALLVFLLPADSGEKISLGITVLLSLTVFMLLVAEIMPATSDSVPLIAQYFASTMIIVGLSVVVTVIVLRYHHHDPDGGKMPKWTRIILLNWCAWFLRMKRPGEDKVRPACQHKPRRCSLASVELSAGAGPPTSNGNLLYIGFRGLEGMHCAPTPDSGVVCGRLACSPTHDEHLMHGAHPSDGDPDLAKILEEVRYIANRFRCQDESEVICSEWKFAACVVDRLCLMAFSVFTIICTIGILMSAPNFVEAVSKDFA
rat Somatostatin Receptor (SST), Sstr1 (gene 25033), sequence (P28646 whole entry, looked up): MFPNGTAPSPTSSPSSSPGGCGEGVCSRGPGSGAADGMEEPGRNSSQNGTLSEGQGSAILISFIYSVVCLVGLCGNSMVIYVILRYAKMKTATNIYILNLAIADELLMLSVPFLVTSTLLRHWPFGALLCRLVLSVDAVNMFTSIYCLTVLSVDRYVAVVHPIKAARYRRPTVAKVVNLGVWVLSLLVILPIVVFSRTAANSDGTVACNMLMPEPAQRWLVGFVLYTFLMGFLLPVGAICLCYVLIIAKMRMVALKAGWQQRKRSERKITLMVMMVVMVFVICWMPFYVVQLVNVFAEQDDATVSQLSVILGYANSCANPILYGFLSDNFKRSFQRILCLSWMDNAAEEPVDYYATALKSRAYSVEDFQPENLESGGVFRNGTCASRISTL
rat Gamma-Aminobutyric Acid Type A Receptor, Non-Selective (GABAR-NonSelective), Gabra1 (gene 29705), sequence (P62813 whole entry, looked up): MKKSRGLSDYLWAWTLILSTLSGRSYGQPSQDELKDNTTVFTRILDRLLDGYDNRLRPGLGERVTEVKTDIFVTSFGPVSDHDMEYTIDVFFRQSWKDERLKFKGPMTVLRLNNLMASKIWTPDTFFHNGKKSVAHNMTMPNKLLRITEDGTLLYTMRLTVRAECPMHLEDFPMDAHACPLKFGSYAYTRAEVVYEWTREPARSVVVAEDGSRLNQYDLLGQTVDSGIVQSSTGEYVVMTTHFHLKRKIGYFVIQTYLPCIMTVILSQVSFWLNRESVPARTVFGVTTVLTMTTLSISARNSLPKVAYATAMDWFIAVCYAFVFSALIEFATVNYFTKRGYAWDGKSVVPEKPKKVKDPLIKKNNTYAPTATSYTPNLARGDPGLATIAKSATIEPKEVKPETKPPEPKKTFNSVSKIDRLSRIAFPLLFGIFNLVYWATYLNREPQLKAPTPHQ

Consider `NC(=NCCCCCCN=C(N)/N=C(\N)Nc1ccc(Cl)cc1)/N=C(\N)Nc1ccc(Cl)cc1`, for which the half-maximal activity concentration (AC50) in experiment [1] is 17.6 µM (active); in experiment [2] it was 38.3 µM (active); in experiment [4], 10.3 µM (active). In addition, the result in [3] was inactive.
Regarding `CCCCCc1ccc(O)cc1`, the AC50 was 1.07 µM (active) in [3] and 25 µM (active) in experiment [4].
`CCCCCCCCCCCCOS(=O)(=O)O`: the result in the experiment on NCBI gene 24521 was inactive. In addition, the AC50 in experiment [5] was 5.96 µM (active).
Regarding `CCCCC(CC)C(=O)O` (stereo unspecified), the compound was called inactive in [6].
Consider `CCCCCCCCCCCCCCCCCC[N+](C)(C)Cc1ccccc1`, for which the compound was classed as inactive in experiment [3] and in experiment [4].
Consider `C/C=C/C(=O)C1=C(C)CCCC1(C)C`, for which the AC50 in [4] is 10.8 µM (active).
The same measure, in the same setting: the value for `CCCCC(CC)C(=O)OCCOCCOCCOCCOC(=O)C(CC)CCCC` (stereo unspecified) was 15.8 µM (active).
As to `CCc1cccc(CC)c1N(COC)C(=O)CS(=O)(=O)O`, the result in [3] was inactive.
Take `CCCCc1oc2ccccc2c1C(=O)c1cc(I)c(OCCN(CC)CC)c(I)c1`: the AC50 was 9.13 µM (active) in [7]; 10.8 µM (active) in experiment [1]; 6.48 µM (active) in [8]; 11.4 µM (active) with Adra2b (gene 24174); 0.772 µM (active) in [9]; 1.67 µM (active) in experiment [3]. For the same compound, the AC50 in experiment [4] was 5.22 µM (active).
Consider `CCCCCC(C)OC(=O)COc1ccc(Cl)c2cccnc12` (stereo unspecified), for which the AC50 in [4] is 4.96 µM (active).
Turning to `Clc1ccc(Nc2nnc(Cc3ccncc3)c3ccccc23)cc1`, the AC50 in experiment [3] was 2.08 µM (active); in experiment [4] it was 1.95 µM (active).
With `CN(C)c1ccc(C(=C2C=CC(=[N+](C)C)C=C2)c2ccccc2)cc1`, the AC50 in experiment [1] was 8.31 µM (active) and 7.55 µM (active); in [3], 860 nM (active) and 5.04 µM (active); in experiment [4], 1.29 µM (active) and 1.63 µM (active).
Take `CN(Cc1cnc2nc(N)nc(N)c2n1)c1ccc(C(=O)N[C@@H](CCC(=O)O)C(=O)O)cc1`: the AC50 in experiment [10] is 3.06 µM (active). The compound was classed as inactive in experiment [3], in experiment [4] and in [11].
